Our source for the Potency and outcome values is PubChem BioAssay (Tox21).

A short description of assay [1]: A CellTox Green Cytotoxicity Assay to monitor cytotoxicity in HEK293 cells - 32 hour (AID 1224881). Note: nearly all actives have a fitted effect of over 40% in size. Note: potency is the fitted concentration of half-maximal effect. Put shortly:
(§1)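 HEK293 cells, 600/well, were preincubated 5 hours and then exposed to compounds at 37 C for up to 40 hours. A cell-impermeant cyanine dye staining dead-cell DNA was read by fluorescence at 0, 8, 16, 24, 32 and 40 h time points.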

A short description of assay [2]: A CellTox Green Cytotoxicity Assay to monitor cytotoxicity in HepG2 cells - 0 hour (AID 1224882). Note: nearly all actives have a fitted effect of over 35% in size. Put shortly:
(§2)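 HepG2 cells, 600/well, preincubated 5 h with CellTox Green dye, then exposed to Tox21 compounds in DMSO at 37 C for up to 40 h. Dead-cell DNA fluorescence read at the indicated time point.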

Assay [3] is described as follows: A CellTox Green Cytotoxicity Assay to monitor cytotoxicity in HepG2 cells - 32 hour (AID 1224883). Note: nearly all actives have a fitted effect of over 50% in size. Put shortly: as §2
A short description of assay [4]: A CellTox Green Cytotoxicity Assay to monitor cytotoxicity in HEK293 cells - 8 hour (AID 1224884). Note: nearly all actives have a fitted effect of over 35% in size. In outline:
as §1

Assay [5] in a line: qHTS RealTime-Glo MT Cell Viability Assay in HepG2 cells - 16 hour (AID 1224885). Note: nearly all actives have a fitted effect of over 50% in size. Note: potency is the fitted concentration of half-maximal effect. Put shortly: (§3)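 HepG2 cells were seeded at 600 cells/well together with NanoLuc luciferase and a cell-permeant prosubstrate, preincubated 5 h at 37 C/5% CO2, then pin-dosed with compounds in DMSO. Nonlytic luminescence from viable cells was read at each time point.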
Background: In qHTS, concentration-response curves come from the screen itself.

Assay [6] in a line: qHTS RealTime-Glo MT Cell Viability Assay in HEK293 cells - 24 hour (AID 1224886). Note: nearly all actives have a fitted effect of over 50% in size. Note: potency is the fitted concentration of half-maximal effect. Put shortly: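 HEK293 cells were seeded at 600 cells/well together with NanoLuc luciferase and cell-permeant prosubstrate, preincubated 5 h at 37 C/5% CO2, then given compound in DMSO by pintool. Luminescence from viable-cell prosubstrate reduction was read repeatedly over 40 h.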
The nature of assay [7]: qHTS RealTime-Glo MT Cell Viability Assay in HEK293 cells - 8 hour (AID 1224887). Note: top concentration of the series differs between compounds; nearly all actives have a fitted effect of over 50% in size. In outline: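 600 cells/well were plated with the nonlytic NanoLuc/prosubstrate reagent, pre-incubated 5 h, then given 23 nL of compound in DMSO. Incubation at 37 C for 40 h, with luminescence from viable-cell-reduced substrate read repeatedly from 0 h.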
A short description of assay [8]: A CellTox Green Cytotoxicity Assay to monitor cytotoxicity in HEK293 cells - 16 hour (AID 1224888). Note: nearly all actives have a fitted effect of over 35% in size. Put shortly: as §1
A short description of assay [9]: qHTS RealTime-Glo MT Cell Viability Assay in HepG2 cells - 0 hour (AID 1224889). Note: nearly all actives have a fitted effect of over 50% in size. Put shortly:
as §3

Assay [10] is described as follows: A CellTox Green Cytotoxicity Assay to monitor cytotoxicity in HepG2 cells - 8 hour (AID 1224890). Note: nearly all actives have a fitted effect of over 45% in size. In outline: as §2
A short description of assay [11]: qHTS assay to identify small molecule antagonists of the estrogen receptor alpha (ER-alpha) signaling pathway using the BG1 cell line in the presence of 0.1 nM 17-beta-estradiol - cell viability counter screen (AID 1259241). Note: nearly all actives have a fitted effect of over 40% in size. In outline: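 Following 5 days in phenol red-free medium with charcoal-stripped serum, VM7Luc4E2 cells received test compounds alongside 0.1 nM 17beta-estradiol (final) at 37C for 22 hr. Live cells were then quantified via protease-substrate fluorescence.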

Assay [12] in a line: qHTS assay to identify small molecule HDAC inhibitors (AID 1259364). Note: nearly all actives have a fitted effect of over 45% in size. Note: potency is the fitted concentration of half-maximal effect. Put shortly: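 Wild-type HCT-116 cells, plated overnight at 37 C, exposed to compounds 2 hr at 37 C; luminogenic HDAC-Glo substrate then added 30 min at room temperature. Luminescence reports relative endogenous class I/II HDAC activity.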
The nature of assay [13]: qHTS assay to identify small molecule HDAC inhibitors - cell viability counter screen (AID 1259365). Put shortly: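 HCT-116 wild-type, overnight attachment; 2hr drug exposure, 37C; CellTiter-Glo luminescent ATP readout after 30min RT.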
The nature of assay [14]: qHTS assay to identify small molecule agonists of the sonic hedgehog signaling (Shh) pathway - cell viability counter screen (AID 1259366). Note: nearly all actives have a fitted effect of over 50% in size. Put shortly:
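Compounds in DMSO were pin-transferred onto 3T3 Gli1-Luc cells that had settled 4hr; plates then stood 24hr at 37C and 5% CO2. One hour before the end, CellTiter-Fluor was added and fluorescence recorded.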

Assay [15] in a line: qHTS assay to identify small molecule antagonists of the sonic hedgehog signaling (Shh) pathway - cell viability counter screen (AID 1259367). Note: nearly all actives have a fitted effect of over 55% in size. In outline:
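Using CellTiter-Fluor, viability of Gli1-Luc reporter 3T3 cells is read by fluorescence in the wells used for the Shh luciferase assay. Treatment lasts 23 hr with conditioned medium, then reagent 1 hr at 37C.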

The nature of assay [16]: qHTS assay to identify small molecule agonists of the sonic hedgehog signaling (Shh) pathway (AID 1259368; calls by dose curve;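 note: NIH/3T3-derived 3T3Gli1-Luc cells carrying a stable Gli1-driven firefly luciferase reporter; series mostly up to about 92 µM; nearly all actives have a fitted effect of over 15% in size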). Put shortly: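 NIH/3T3-derived 3T3Gli1-Luc cells with stably integrated Gli1-driven firefly luciferase, 2,000 cells/well, compounds added after 4 hr. Incubated 24 hr at 37C, 5% CO2; luminescence read after 30 min with luciferase reagent at room temperature.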
The nature of assay [17]: qHTS assay to identify small molecule antagonists of the sonic hedgehog signaling (Shh) pathway (AID 1259369; calls by dose curve; note: nearly all actives have a fitted effect of over 45% in size; note: potency is the fitted concentration of half-maximal effect). In outline: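 NIH/3T3-derived Gli1-Luc reporter cells plated 4 h, dosed with compound, then stimulated with conditioned medium for 24 h at 37 C. Firefly luciferase luminescence read after 30 min with detection reagent at room temperature.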
Assay [18] is described as follows: qHTS assay to identify small molecule antagonists of the androgen receptor (AR) signaling pathway using the MDA cell line in the presence of 0.5 nM R1881 - cell viability counter screen (AID 1259242). Note: nearly all actives have a fitted effect of over 45% in size. In outline: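 MDA-kb2 cells (MMTV-luciferase, AR/GR responsive) were treated with compounds plus 0.5 nM R1881 (final) for 16 hr at 37C, 0% CO2. Viability was then read in the same wells as live-cell protease fluorescence (CellTiter-Fluor, 30 min).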

Assay [19] in a line: qHTS assay to identify small molecule phospholipidosis (PLD) inducers (AID 1259344; active = well fitted curve in the direction sought with a large enough effect; an effect the other way counts as inactive or inconclusive). Put shortly: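 Fluorescent phospholipid staining (LipidTOX Red) measured by automated microscopy in fixed HepG2 cells after 24 h treatment; nuclei counterstained with Hoechst 33342; amiodarone as reference inducer.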

Structures are written as SMILES. Several values for one entry are separate records, joined by “and”; a condition that tells them apart may be missing. Identical values can stand only once. Records with an inconclusive call do not appear. A structure can be active in one record and inactive in another. Activity calls are given as the source filed them. Unless noted, calls come from the whole dose curve; as a rule, active = well fitted curve in the direction sought with a large enough effect in the repeat runs; inconclusive = weak or mixed curves; inactive = no such curve, though single readings can be large; an effect the other way counts as inactive or inconclusive.

As for `CCCCCCn1cc[n+](C)c1`, the Potency result in assay [1], in [2], in assay [3], in [4], in assay [5] and in assay [7] was “inactive” each time. Also, the Potency entry in [8], in assay [9], in assay [10], in assay [11], in assay [12] and in assay [13] was “inactive” throughout. Also, the Potency entry in assay [14] and in assay [15] was “inactive” each time. Moreover, the Potency in assay [6] is 22.2 µM (active) and 14 µM (active) and 17.7 µM (active); in [17] it was 7.74 µM (active) and 89.9 nM (active). Also, the call in [16] was inactive.
As for `CC[N+]1(C)CCCC1`, the Potency entry in assay [1], in assay [2], in [3], in assay [4], in [5] and in assay [7] was “inactive” each time. Also, the Potency entry in assay [8], in [9], in assay [10], in [11], in assay [18] and in [12] was “inactive” throughout. Moreover, the Potency entry in assay [13], in assay [14] and in assay [15] was “inactive” in each case. Besides, the Potency result in assay [6] is “inactive and 24.6 µM (active)”; in assay [17] it was 39.5 µM (active) and inactive. In addition, the molecule was classed as inactive in [16].
Regarding `O=c1nc(O)n(Cl)c(=O)n1Cl`, the Potency entry in [1], in [2], in assay [3], in assay [4], in assay [5] and in [6] was “inactive” in each case. Moreover, the Potency result in assay [7], in assay [8], in assay [9], in [10], in assay [11] and in assay [18] was “inactive” each time. In addition, the Potency result in assay [12], in assay [13], in [14], in assay [15] and in assay [17] was “inactive” in each case. For the same molecule, the call in [16] was inactive.
Take `Nc1ccc(Cl)cc1`: the Potency result in assay [1], in assay [2], in assay [3], in assay [4], in [5] and in assay [6] was “inactive” in each case. For the same molecule, the Potency result in [7], in [8], in assay [9], in [10], in assay [11] and in assay [18] was “inactive” throughout. Further, the Potency result in assay [13], in assay [14], in assay [15] and in assay [17] was “inactive” each time. In addition, the Potency result in assay [12] is “inactive and 27.8 µM (active)”. Moreover, the result in assay [16] was inactive.
As for `Oc1cccc2cccnc12`, the Potency was 17.5 µM (active) and 6.16 µM (active) and inactive in [1]; “inactive and 3.89 µM (active)” in assay [5]; 5.49 µM (active) and inactive in [6]. For the same molecule, the Potency result in [2], in assay [4], in assay [7], in assay [8], in assay [9] and in assay [10] was “inactive” throughout. The Potency entry in [18], in [12] and in assay [13] was “inactive” each time. Besides, the result in [19] and in assay [16] was inactive.
Consider `CCCCCCCCn1cc[n+](C)c1`, for which the Potency in [1] was 21.7 µM (active) and inactive; in assay [6], 3.86 µM (active) and 4.41 µM (active); in assay [17], 215 nM (active) and 174 nM (active). Also, the Potency entry in assay [2], in assay [3], in [4], in assay [5], in [7] and in assay [8] was “inactive” throughout. Moreover, the Potency entry in [9], in [10], in [11], in [12], in assay [13] and in assay [14] was “inactive” in each case. The Potency entry in assay [15] is “inactive”. The outcome in assay [16] was inactive.
For `O=[N+]([O-])O`, the Potency result in assay [1], in assay [2], in [3], in assay [4], in assay [5] and in assay [6] was “inactive” each time. Besides, the Potency entry in [7], in [8], in assay [9], in assay [10], in assay [11] and in assay [18] was “inactive” each time. The Potency result in assay [12], in assay [13], in [14], in assay [15] and in [17] was “inactive” in each case. Further, the molecule was classed as inactive in assay [16].
Take `CNC`: the Potency entry in [1], in assay [2], in assay [3], in assay [4], in assay [5] and in assay [6] was “inactive” each time. For the same molecule, the Potency result in assay [7], in assay [8], in assay [9], in [10], in assay [11] and in [18] was “inactive” in each case. The Potency result in [12], in assay [13], in [14], in assay [15] and in assay [17] was “inactive” each time. Moreover, the molecule was classed as inactive in assay [16].
